In PubChem BioAssay:

Key:
[1] = AGP1-GFP expression modulators, hit retest, confirmation, cell-based, flow cytometry, S. cerevisiae, cherry picks (AID 2273);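 note: median GFP channel fluorescence over the whole cell population gate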; conditions: S. cerevisiae AGP1-GFP strain, 3 h, at 10 µM
[2] = target: Integrin beta-1 (Homo sapiens) + Integrin alpha-4 (Homo sapiens) (UniProt P13612+P05556); test: inhibition of HUTS-21 binding to VLA-4, pilot screen, VLA-4 allosteric modulator project, U937 cells, HUTS-21 mAb, flow cytometry, validation set (AID 2674;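 active = inhibition above 50%, about 3 SD of the validation set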;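 note: antibody binding induced by the VLA-4 ligand LDV present at three times its Kd; 0% = LDV ligand with antibody and no compound and 100% = antibody without LDV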); conditions: HUTS-21 LIBS mAb binding, at 6.7 µM, active compounds read high, binding induced by LDV ligand
Sequence of Integrin beta-1 (Homo sapiens) + Integrin alpha-4 (Homo sapiens) (P05556 whole entry, looked up): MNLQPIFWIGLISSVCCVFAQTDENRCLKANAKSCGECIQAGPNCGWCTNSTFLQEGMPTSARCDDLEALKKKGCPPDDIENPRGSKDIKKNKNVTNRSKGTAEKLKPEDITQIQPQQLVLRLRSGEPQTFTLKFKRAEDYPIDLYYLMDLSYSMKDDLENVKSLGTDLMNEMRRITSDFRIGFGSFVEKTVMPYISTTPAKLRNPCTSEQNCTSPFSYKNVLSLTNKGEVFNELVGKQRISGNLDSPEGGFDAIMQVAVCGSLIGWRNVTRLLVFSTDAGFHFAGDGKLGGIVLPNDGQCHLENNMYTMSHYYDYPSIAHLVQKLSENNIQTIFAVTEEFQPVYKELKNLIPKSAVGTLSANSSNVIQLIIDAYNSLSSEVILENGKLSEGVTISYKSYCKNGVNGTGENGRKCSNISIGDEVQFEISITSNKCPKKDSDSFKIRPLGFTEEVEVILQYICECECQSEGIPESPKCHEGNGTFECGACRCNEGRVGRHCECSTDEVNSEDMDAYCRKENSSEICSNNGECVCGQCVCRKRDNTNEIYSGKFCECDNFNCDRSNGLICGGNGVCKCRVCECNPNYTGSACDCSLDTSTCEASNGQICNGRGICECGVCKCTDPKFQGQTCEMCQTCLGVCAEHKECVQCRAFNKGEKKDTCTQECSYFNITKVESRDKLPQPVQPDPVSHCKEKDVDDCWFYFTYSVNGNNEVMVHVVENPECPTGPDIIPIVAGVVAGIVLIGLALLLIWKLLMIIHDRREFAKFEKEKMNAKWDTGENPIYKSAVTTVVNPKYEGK
Sequence of Integrin beta-1 (Homo sapiens) + Integrin alpha-4 (Homo sapiens) (P13612 whole entry, looked up): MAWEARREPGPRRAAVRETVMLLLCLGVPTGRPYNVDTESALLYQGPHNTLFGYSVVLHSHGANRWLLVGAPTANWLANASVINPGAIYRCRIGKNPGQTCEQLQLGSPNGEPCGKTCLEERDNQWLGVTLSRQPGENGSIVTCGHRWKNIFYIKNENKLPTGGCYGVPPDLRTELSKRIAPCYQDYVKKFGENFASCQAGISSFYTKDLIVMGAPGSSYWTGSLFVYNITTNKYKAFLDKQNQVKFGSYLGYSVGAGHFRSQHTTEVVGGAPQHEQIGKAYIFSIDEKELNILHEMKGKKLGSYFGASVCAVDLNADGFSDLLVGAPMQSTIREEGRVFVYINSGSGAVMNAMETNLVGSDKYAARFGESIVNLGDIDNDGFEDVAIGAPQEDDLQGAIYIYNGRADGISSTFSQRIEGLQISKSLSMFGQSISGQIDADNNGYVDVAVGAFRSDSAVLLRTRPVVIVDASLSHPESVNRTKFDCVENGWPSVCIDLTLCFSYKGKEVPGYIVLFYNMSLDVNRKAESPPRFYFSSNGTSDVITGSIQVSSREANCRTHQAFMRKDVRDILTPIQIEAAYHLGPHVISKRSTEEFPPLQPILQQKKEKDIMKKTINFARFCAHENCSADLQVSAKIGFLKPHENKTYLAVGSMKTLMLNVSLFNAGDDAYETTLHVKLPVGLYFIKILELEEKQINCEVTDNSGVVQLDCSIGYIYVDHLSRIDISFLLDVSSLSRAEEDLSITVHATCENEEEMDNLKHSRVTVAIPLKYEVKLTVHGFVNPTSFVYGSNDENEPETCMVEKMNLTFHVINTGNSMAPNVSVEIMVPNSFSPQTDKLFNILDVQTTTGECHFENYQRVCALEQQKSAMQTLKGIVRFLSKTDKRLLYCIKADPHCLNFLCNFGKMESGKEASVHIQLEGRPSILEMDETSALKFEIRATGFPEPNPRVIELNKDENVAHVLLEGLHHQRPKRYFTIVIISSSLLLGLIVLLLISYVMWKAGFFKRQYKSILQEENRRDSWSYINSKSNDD

[3] = superoxide lowering in aged yeast cells, pilot screen, validation compound set (AID 2706;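 active = superoxide response below 65% of plate, a cut near 3 SD across the whole screen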;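 note: yeast exposed to compound for one week at 30 degrees C before staining; 100% = mean of all compound wells on the same plate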); conditions: S. cerevisiae aging, superoxide DHE fluorescence; at 10 µM; active compounds read low
[4] = target: Beta-adrenergic receptor kinase 1 (Homo sapiens) (UniProt P25098); test: GRK2 binders displacing RNA aptamer, biochemical, validation, human GRK2, bead flow cytometry (AID 488806;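 active = aptamer binding inhibition above 30%, about 3 SD of noise from non-fluorescent compounds; inactive = inhibition at or below 30%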); conditions: bead-bound GRK2, FAM-aptamer displacement, at 10 µM, active compounds read high
Sequence of Beta-adrenergic receptor kinase 1 (Homo sapiens) (P25098 whole entry, looked up): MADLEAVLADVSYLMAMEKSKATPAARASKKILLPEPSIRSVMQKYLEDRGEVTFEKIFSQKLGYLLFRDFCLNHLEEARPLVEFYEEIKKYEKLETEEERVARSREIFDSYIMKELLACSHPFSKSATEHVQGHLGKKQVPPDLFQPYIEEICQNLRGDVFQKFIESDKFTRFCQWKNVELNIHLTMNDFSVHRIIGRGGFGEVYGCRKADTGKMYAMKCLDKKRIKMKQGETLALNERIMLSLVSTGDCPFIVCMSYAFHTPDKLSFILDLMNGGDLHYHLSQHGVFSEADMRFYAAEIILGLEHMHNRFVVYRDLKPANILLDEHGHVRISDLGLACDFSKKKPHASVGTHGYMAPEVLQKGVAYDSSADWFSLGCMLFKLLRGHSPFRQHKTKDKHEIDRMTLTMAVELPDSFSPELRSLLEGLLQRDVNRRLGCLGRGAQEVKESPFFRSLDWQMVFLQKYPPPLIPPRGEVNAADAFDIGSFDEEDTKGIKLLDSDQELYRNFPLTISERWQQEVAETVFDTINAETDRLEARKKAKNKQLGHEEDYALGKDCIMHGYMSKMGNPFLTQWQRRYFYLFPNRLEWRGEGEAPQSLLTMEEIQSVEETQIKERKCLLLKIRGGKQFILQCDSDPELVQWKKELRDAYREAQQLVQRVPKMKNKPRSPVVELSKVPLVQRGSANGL

[5] = target: Beta-2 adrenergic receptor (Homo sapiens) (UniProt P07550); test: beta2AR agonists driving receptor internalization, pilot screen, cell-based, FAP fluorogen, flow cytometry, validation set (AID 504459;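 active = percent response above 42, roughly 3 SD of non-fluorescent test compounds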;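 note: agonist-driven loss of surface beta2AR via internalization measured by FAP dye flow cytometry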); conditions: Am2.2-beta2AR cells, FAP surface receptor flow cytometry; at 10 µM; active compounds read high
Sequence of Beta-2 adrenergic receptor (Homo sapiens) (P07550 whole entry, looked up): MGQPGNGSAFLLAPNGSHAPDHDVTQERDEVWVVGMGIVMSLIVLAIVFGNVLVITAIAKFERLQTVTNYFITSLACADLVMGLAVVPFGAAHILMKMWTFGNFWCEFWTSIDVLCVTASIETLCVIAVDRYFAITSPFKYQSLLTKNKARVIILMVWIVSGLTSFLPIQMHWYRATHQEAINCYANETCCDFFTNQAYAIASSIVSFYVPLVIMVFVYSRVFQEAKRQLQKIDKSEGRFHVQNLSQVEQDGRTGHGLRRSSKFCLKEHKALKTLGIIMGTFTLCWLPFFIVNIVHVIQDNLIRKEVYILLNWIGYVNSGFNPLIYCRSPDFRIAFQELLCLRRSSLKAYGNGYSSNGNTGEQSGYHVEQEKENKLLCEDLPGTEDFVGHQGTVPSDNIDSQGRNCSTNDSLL

[6] = target: AP-2 complex subunit beta (Homo sapiens) (UniProt P63010); test: inhibitors of arrestin peptide binding to AP2, pilot screen, biochemical, validation set, GST-AP2 beads, flow cytometry (AID 504541;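 active = inhibition above 54%, about 3 SD of non-fluorescent compounds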;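 note: AP2 carries R879A mutation and is captured from E. coli lysate; bead-bound FITC arrestin peptide fluorescence measuring arrestin peptide binding to AP2; 0% = DMSO wells and 100% = excess unlabeled arrestin peptide control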); conditions: FITC arrestin peptide, at 10 µM, active compounds read high, AP2 beta2 appendage fragment, R879A mutant
Sequence of AP-2 complex subunit beta (Homo sapiens) (P63010 whole entry, looked up, the tested form may be a part, one chain of several): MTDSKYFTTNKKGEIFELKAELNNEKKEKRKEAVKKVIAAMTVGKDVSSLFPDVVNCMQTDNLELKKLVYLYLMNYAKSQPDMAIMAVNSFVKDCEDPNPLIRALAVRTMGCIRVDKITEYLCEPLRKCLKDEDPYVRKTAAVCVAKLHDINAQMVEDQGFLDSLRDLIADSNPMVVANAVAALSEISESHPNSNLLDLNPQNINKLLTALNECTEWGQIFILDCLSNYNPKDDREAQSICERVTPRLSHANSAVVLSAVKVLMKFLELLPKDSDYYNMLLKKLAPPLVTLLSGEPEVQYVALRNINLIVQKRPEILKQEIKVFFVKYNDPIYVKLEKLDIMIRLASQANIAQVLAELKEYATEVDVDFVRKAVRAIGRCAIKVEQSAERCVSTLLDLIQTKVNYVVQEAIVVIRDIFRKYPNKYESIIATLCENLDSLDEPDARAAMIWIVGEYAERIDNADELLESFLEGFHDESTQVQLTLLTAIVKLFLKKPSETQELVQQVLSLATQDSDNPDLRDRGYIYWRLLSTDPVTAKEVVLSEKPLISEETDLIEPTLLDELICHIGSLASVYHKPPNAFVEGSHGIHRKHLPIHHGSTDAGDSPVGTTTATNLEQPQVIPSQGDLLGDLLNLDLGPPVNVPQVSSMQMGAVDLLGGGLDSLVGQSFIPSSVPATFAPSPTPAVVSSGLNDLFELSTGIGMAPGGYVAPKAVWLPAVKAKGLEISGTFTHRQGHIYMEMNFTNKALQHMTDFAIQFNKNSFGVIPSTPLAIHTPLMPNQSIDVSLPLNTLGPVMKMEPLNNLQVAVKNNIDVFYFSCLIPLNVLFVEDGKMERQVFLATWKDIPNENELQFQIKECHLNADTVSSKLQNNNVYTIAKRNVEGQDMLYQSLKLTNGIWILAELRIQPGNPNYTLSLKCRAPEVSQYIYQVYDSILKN

[7] = yeast V-ATPase proton transport modulators, S. cerevisiae, pHLuorin, HTS validation (AID 504600; in the data active = response above about 15%;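 note: plate controls were DMSO for no effect and reference compound for full effect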); conditions: S. cerevisiae pHLuorin cytosolic pH, at 10 µM, active compounds read high
[8] = test system: anti-desmoglein-3 scFv antibody binding to human DSG3; test: inhibitors of anti-DSG3 scFv binding to DSG3, pilot screen, biochemical, validation compound set, bead-based, flow cytometry (AID 588368;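 active = binding below the plate cutoff, the plate median minus 3 SD, with a reading above zero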;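 note: signal is the median channel fluorescence of bead-bound GFP antibody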); conditions: Protein G beads, DSG3-Fc, scFv-GFP binding, at 10 µM, active compounds read low
[9] = inhibitors of fungal efflux pumps CDR1, CDR2, MDR1, pilot screen, validation compound set, multiplex, phenotypic (AID 588506;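 active = efflux inhibition above 0.42, the validation set average plus 4 SD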;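 note: Nile Red retained in cells so higher fluorescence means more efflux inhibition; 0 = negative control wells and 1 = enniatin B 25 µM full block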); conditions: S. cerevisiae pump-expressing triplex, Nile Red efflux flow cytometry; at 10 µM; active compounds read high; the pumps come from Candida albicans
[10] = target: ATP-binding cassette sub-family B member 6 (Homo sapiens) (UniProt Q9NP58); test: ABCB6 transporter inhibitors, pilot screen, K562-ABCB6 cells, flow cytometry, validation set (AID 588550;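 active = inhibition above the screen-wide mean plus 3 SD, about 51%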;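 note: 0% = DMSO wells and 100% = benzethonium chloride 70 µM positive control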); conditions: K562-ABCB6 porphyrin accumulation, 1 h, at 10 µM, active compounds read high
Sequence of ATP-binding cassette sub-family B member 6 (Homo sapiens) (Q9NP58 whole entry, looked up): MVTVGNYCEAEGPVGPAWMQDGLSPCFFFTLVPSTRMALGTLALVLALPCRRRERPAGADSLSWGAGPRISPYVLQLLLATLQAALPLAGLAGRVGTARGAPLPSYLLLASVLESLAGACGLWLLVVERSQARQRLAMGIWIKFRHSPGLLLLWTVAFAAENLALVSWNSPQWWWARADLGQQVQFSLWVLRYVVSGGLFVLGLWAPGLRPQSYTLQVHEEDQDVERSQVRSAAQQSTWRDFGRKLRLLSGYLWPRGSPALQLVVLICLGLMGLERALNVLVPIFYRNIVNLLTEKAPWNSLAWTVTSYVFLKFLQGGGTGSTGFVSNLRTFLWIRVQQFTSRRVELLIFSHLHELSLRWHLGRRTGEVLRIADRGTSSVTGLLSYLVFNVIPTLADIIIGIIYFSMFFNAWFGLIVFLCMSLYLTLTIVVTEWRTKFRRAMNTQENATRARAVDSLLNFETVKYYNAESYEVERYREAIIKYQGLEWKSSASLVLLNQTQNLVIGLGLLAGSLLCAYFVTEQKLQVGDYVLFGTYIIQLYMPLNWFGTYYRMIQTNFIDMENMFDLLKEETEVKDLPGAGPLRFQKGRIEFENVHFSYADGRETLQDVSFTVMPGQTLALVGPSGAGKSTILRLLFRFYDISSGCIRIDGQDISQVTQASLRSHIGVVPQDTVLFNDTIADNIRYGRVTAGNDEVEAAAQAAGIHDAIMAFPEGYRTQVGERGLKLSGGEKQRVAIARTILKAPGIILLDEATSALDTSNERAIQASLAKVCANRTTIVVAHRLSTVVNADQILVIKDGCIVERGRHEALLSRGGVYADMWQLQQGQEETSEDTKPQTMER

[11] = promoters of myeloid differentiation in arrested cells, primary screen, cell-based, GFP/MAC1 double positive, flow cytometry, validation set (AID 588685;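 active = differentiation response of at least 50%, scaled between solvent and reference control, from cells with both markers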;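 note: compound exposure lasts four days before antibody staining and flow analysis; 0% = DMSO wells and 100% = 5 µM fulvestrant positive control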); conditions: ER-HoxA9 marrow cells, active compounds read high, normalized: vehicle 0, fulvestrant 100

OC(CCN1CCCCC1)(c1ccccc1)c1ccccc1
inactive: GFP response, % of DMSO [1] 96.3% | inhibition [2] 12.3% | superoxide response (% of plate) [3] 107% | aptamer binding inhibition [4] 2% | response [5] 1.89% | inhibition [6] 2.98% | response [7] 5.35% | binding (% of control) [8] 103% | efflux inhibition (fraction of control) [9] -0.24 | inhibition [10] 8% | differentiation response [11] -4.91%

C[C@]12CC[C@@H]3c4ccc(O)cc4C(=O)C[C@H]3[C@@H]1CC[C@@H]2O
inactive: GFP response, % of DMSO [1] 97.2% | inhibition [2] -0.33% | superoxide response (% of plate) [3] 104% | aptamer binding inhibition [4] 1% | response [5] -10.5% | inhibition [6] 44.1% | response [7] -4.63% | binding (% of control) [8] 91.9% | efflux inhibition (fraction of control) [9] 0.37 | inhibition [10] 0% | differentiation response [11] 0.82%

CC(=O)[C@@]1(O)CC[C@H]2[C@@H]3C[C@H](C)C4=CC(=O)CC[C@]4(C)[C@H]3CC[C@@]21C
inactive: GFP response, % of DMSO [1] 93.3% | inhibition [2] 11.3% | superoxide response (% of plate) [3] 97% | aptamer binding inhibition [4] 4% | response [5] 4.79% | inhibition [6] -6.18% | response [7] 1.54% | binding (% of control) [8] 102% | efflux inhibition (fraction of control) [9] -0.46 | inhibition [10] 13% | differentiation response [11] -9.01%

O=c1cnn([C@@H]2O[C@H](CO)[C@@H](O)[C@H]2O)c(=O)[nH]1
inactive: GFP response, % of DMSO [1] 89.9% | inhibition [2] 13.4% | superoxide response (% of plate) [3] 124% | aptamer binding inhibition [4] 1% | response [5] -10.1% | inhibition [6] -3.47% | response [7] -1.24% | binding (% of control) [8] 107% | efflux inhibition (fraction of control) [9] -0.04 | inhibition [10] 0% | differentiation response [11] 1.91%

O=C(NC1CCCCC1)N1CCc2[nH]c3ccccc3c2C1
inactive: GFP response, % of DMSO [1] 96% | inhibition [2] 24.9% | superoxide response (% of plate) [3] 90.3% | aptamer binding inhibition [4] 3% | response [5] 10.8% | inhibition [6] 12.6% | response [7] 13.8% | binding (% of control) [8] 219% | efflux inhibition (fraction of control) [9] 0.27 | inhibition [10] 6% | differentiation response [11] 10.6%

C#C[C@]1(O)CC[C@H]2[C@@H]3CCC4=CC(=O)CC[C@@H]4[C@H]3CC[C@@]21CC
inactive: GFP response, % of DMSO [1] 95.7% | inhibition [2] 15.1% | superoxide response (% of plate) [3] 92.6% | aptamer binding inhibition [4] 8% | response [5] -17.9% | inhibition [6] -1.43% | response [7] 1.52% | binding (% of control) [8] 98% | efflux inhibition (fraction of control) [9] -0.04 | inhibition [10] 7% | differentiation response [11] 2.89%

COc1cc2c(cc1OC)C(c1ccccc1)=NCC2
inactive: GFP response, % of DMSO [1] 98.3% | inhibition [2] 2.58% | superoxide response (% of plate) [3] 93.7% | aptamer binding inhibition [4] 3% | response [5] 2.38% | inhibition [6] 6.17% | response [7] -0.17% | binding (% of control) [8] 99% | efflux inhibition (fraction of control) [9] 0.34 | inhibition [10] 6% | differentiation response [11] 1.64%

CCOc1cc(C=O)ccc1OCCSc1ccc(C)cc1
inactive: GFP response, % of DMSO [1] 94.9% | inhibition [2] 9.13% | superoxide response (% of plate) [3] 108% | aptamer binding inhibition [4] 4% | response [5] 5.33% | inhibition [6] -9.69% | response [7] 5.17% | binding (% of control) [8] 98.9% | efflux inhibition (fraction of control) [9] 0.08 | inhibition [10] 5% | differentiation response [11] -16.8%

CC(=O)OCC(=O)[C@H]1CC[C@H]2[C@@H]3CCC4=CC(=O)CC[C@]4(C)[C@H]3CC[C@]12C
inactive: GFP response, % of DMSO [1] 95.2% | inhibition [2] -1.3% | superoxide response (% of plate) [3] 119% | aptamer binding inhibition [4] -1% | response [5] -16.7% | inhibition [6] -3.8% | response [7] -1.21% | binding (% of control) [8] 105% | efflux inhibition (fraction of control) [9] -0.28 | inhibition [10] 8% | differentiation response [11] -1.64%
